# Read-outs that look alike come from different tables or passages of the source.
# How the values were obtained:
# [1] = system: PRKD2; conditions: read-out: apparent Kd, n = 1
# [2] = system: PRKD3; conditions: read-out: apparent Kd, n = 1
substance,measurement,setting,value
Lestaurtinib,potency estimated from few doses,"[1]; compound concentrations:100 nM and 1000 nM (sheet 'Lestaurtinib' of Supplementary Table 1),run:Lestaurtinib_02741_R1,Plate:MR023",38.5 nM
same,potency estimated from few doses,"[1]; compound concentrations:100 nM and 1000 nM (sheet 'Lestaurtinib' of Supplementary Table 1),run:Lestaurtinib_02748_R1,Plate:MR024",45.6 nM
same,potency estimated from few doses,"[1]; compound concentrations:100 nM and 1000 nM (sheet 'Lestaurtinib' of Supplementary Table 1),run:Lestaurtinib_02748_R2,Plate:MR024",48.1 nM
same,potency estimated from few doses,"[1]; compound concentrations:100 nM and 1000 nM (sheet 'Lestaurtinib' of Supplementary Table 1),run:Lestaurtinib_02748_R3,Plate:MR024",45.9 nM
same,potency estimated from few doses,"[1]; compound concentrations:100 nM and 1000 nM (sheet 'Lestaurtinib' of Supplementary Table 1),run:Lestaurtinib_02752_R1,Plate:MR025",59.6 nM
same,potency estimated from few doses,"[1]; compound concentrations:100 nM and 1000 nM (sheet 'Lestaurtinib' of Supplementary Table 1),run:Lestaurtinib_02752_R2,Plate:MR025",58 nM
same,potency estimated from few doses,"[1]; compound concentrations:100 nM and 1000 nM (sheet 'Lestaurtinib' of Supplementary Table 1),run:Lestaurtinib_02752_R3,Plate:MR025",35.6 nM
same,potency estimated from few doses,"[1]; compound concentrations:100 nM and 1000 nM (sheet 'Lestaurtinib' of Supplementary Table 1),run:Lestaurtinib_02765_R1,Plate:MR026",39.1 nM
same,potency estimated from few doses,"[1]; compound concentrations:100 nM and 1000 nM (sheet 'Lestaurtinib' of Supplementary Table 1),run:Lestaurtinib_02765_R2,Plate:MR026",69.2 nM
same,potency estimated from few doses,"[1]; compound concentrations:100 nM and 1000 nM (sheet 'Lestaurtinib' of Supplementary Table 1),run:Lestaurtinib_02765_R3,Plate:MR026",67.9 nM
same,potency estimated from few doses,"[1]; compound concentrations:100 nM and 1000 nM (sheet 'Lestaurtinib' of Supplementary Table 1),run:Lestaurtinib_02766_R1,Plate:MR027",45.5 nM
same,potency estimated from few doses,"[1]; compound concentrations:100 nM and 1000 nM (sheet 'Lestaurtinib' of Supplementary Table 1),run:Lestaurtinib_02766_R2,Plate:MR027",40.9 nM
same,potency estimated from few doses,"[1]; compound concentrations:100 nM and 1000 nM (sheet 'Lestaurtinib' of Supplementary Table 1),run:Lestaurtinib_02768_R2,Plate:MR028",44 nM
same,potency estimated from few doses,"[1]; compound concentrations:100 nM and 1000 nM (sheet 'Lestaurtinib' of Supplementary Table 1),run:Lestaurtinib_02768_R3,Plate:MR028",41.6 nM
same,potency estimated from few doses,"[1]; compound concentrations:100 nM and 1000 nM (sheet 'Lestaurtinib' of Supplementary Table 1),run:Lestaurtinib_02795_R1,Plate:MR022",45 nM
same,potency estimated from few doses,"[1]; compound concentrations:100 nM and 1000 nM (sheet 'Lestaurtinib' of Supplementary Table 1),run:Lestaurtinib_02795_R2,Plate:MR022",37.3 nM
same,potency estimated from few doses,"[1]; compound concentrations:100 nM and 1000 nM (sheet 'Lestaurtinib' of Supplementary Table 1),run:Lestaurtinib_02802_R2,Plate:MR029",43.6 nM
same,potency estimated from few doses,"[1]; compound concentrations:100 nM and 1000 nM (sheet 'Lestaurtinib' of Supplementary Table 1),run:Lestaurtinib_02802_R3,Plate:MR029",32.9 nM
same,potency estimated from few doses,"[1]; compound concentrations:100 nM and 1000 nM (sheet 'Lestaurtinib' of Supplementary Table 1),run:Lestaurtinib_02896_R1,Plate:MR030",43 nM
same,potency estimated from few doses,"[1]; compound concentrations:100 nM and 1000 nM (sheet 'Lestaurtinib' of Supplementary Table 1),run:Lestaurtinib_02896_R2,Plate:MR030",50.1 nM
same,potency estimated from few doses,"[1]; compound concentrations:100 nM and 1000 nM (sheet 'Lestaurtinib' of Supplementary Table 1),run:Lestaurtinib_02896_R3,Plate:MR030",40.6 nM
same,potency estimated from few doses,"[1]; compound concentrations:100 nM and 1000 nM (sheet 'Lestaurtinib' of Supplementary Table 1),run:Lestaurtinib_03172_R1,Plate:MR031",29.7 nM
same,potency estimated from few doses,"[1]; compound concentrations:100 nM and 1000 nM (sheet 'Lestaurtinib' of Supplementary Table 1),run:Lestaurtinib_03172_R2,Plate:MR031",36 nM
same,potency estimated from few doses,"[1]; compound concentrations:100 nM and 1000 nM (sheet 'Lestaurtinib' of Supplementary Table 1),run:Lestaurtinib_03172_R3,Plate:MR031",44.1 nM
same,potency estimated from few doses,"[1]; compound concentrations:100 nM and 1000 nM (sheet 'Lestaurtinib' of Supplementary Table 1),run:Lestaurtinib_03252_R1,Plate:MR032",27.4 nM
same,potency estimated from few doses,"[1]; compound concentrations:100 nM and 1000 nM (sheet 'Lestaurtinib' of Supplementary Table 1),run:Lestaurtinib_03252_R2,Plate:MR032",32.1 nM
same,potency estimated from few doses,"[1]; compound concentrations:100 nM and 1000 nM (sheet 'Lestaurtinib' of Supplementary Table 1),run:Lestaurtinib_03260_R1,Plate:MR033",52.3 nM
same,potency estimated from few doses,"[2]; compound concentrations:100 nM and 1000 nM (sheet 'Lestaurtinib' of Supplementary Table 1),run:Lestaurtinib_02339_R1,Plate:MR001",98.8 nM
same,potency estimated from few doses,"[2]; compound concentrations:100 nM and 1000 nM (sheet 'Lestaurtinib' of Supplementary Table 1),run:Lestaurtinib_02339_R2,Plate:MR001",98.8 nM
same,potency estimated from few doses,"[2]; compound concentrations:100 nM and 1000 nM (sheet 'Lestaurtinib' of Supplementary Table 1),run:Lestaurtinib_02364_R1,Plate:MR002",97.6 nM
same,potency estimated from few doses,"[2]; compound concentrations:100 nM and 1000 nM (sheet 'Lestaurtinib' of Supplementary Table 1),run:Lestaurtinib_02364_R3,Plate:MR002",93.5 nM
same,potency estimated from few doses,"[2]; compound concentrations:100 nM and 1000 nM (sheet 'Lestaurtinib' of Supplementary Table 1),run:Lestaurtinib_02367_R1,Plate:MR003",45.3 nM
same,potency estimated from few doses,"[2]; compound concentrations:100 nM and 1000 nM (sheet 'Lestaurtinib' of Supplementary Table 1),run:Lestaurtinib_02367_R2,Plate:MR003",62.3 nM
same,potency estimated from few doses,"[2]; compound concentrations:100 nM and 1000 nM (sheet 'Lestaurtinib' of Supplementary Table 1),run:Lestaurtinib_02367_R3,Plate:MR003",63.6 nM
same,potency estimated from few doses,"[2]; compound concentrations:100 nM and 1000 nM (sheet 'Lestaurtinib' of Supplementary Table 1),run:Lestaurtinib_02381_R2,Plate:MR004",59.1 nM
same,potency estimated from few doses,"[2]; compound concentrations:100 nM and 1000 nM (sheet 'Lestaurtinib' of Supplementary Table 1),run:Lestaurtinib_02407_R1,Plate:MR005",98 nM
same,potency estimated from few doses,"[2]; compound concentrations:100 nM and 1000 nM (sheet 'Lestaurtinib' of Supplementary Table 1),run:Lestaurtinib_02407_R2,Plate:MR005",51.7 nM
same,potency estimated from few doses,"[2]; compound concentrations:100 nM and 1000 nM (sheet 'Lestaurtinib' of Supplementary Table 1),run:Lestaurtinib_02422_R1,Plate:MR006",76.7 nM
same,potency estimated from few doses,"[2]; compound concentrations:100 nM and 1000 nM (sheet 'Lestaurtinib' of Supplementary Table 1),run:Lestaurtinib_02422_R2,Plate:MR006",42 nM
same,potency estimated from few doses,"[2]; compound concentrations:100 nM and 1000 nM (sheet 'Lestaurtinib' of Supplementary Table 1),run:Lestaurtinib_02422_R3,Plate:MR006",81.8 nM
same,potency estimated from few doses,"[2]; compound concentrations:100 nM and 1000 nM (sheet 'Lestaurtinib' of Supplementary Table 1),run:Lestaurtinib_02437_R1,Plate:MR007",84 nM
same,potency estimated from few doses,"[2]; compound concentrations:100 nM and 1000 nM (sheet 'Lestaurtinib' of Supplementary Table 1),run:Lestaurtinib_02437_R3,Plate:MR007",5.38 nM

# — paper PMC11062922 (Nature Chemical Biology, 2023)
